PMC11006913

target: T1, NKX2-4 (Homo sapiens, UniProt Q9H2Z4 175-261, P217L); assay: PBM; 200 nM protein, PBS; conditions: dsDNA, one strand shown
T1 sequence: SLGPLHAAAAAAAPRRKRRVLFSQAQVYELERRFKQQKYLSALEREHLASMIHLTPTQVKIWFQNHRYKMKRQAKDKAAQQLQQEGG

Sequence | binding signal
GCGCGACA | 9.99 upbm affinity estimate (log intensity, higher = more binding, comparable within an allelic series)
CTCGAGTA | 12.3 upbm affinity estimate (log intensity, higher = more binding, comparable within an allelic series)
CGGCTGTA | 9.81 upbm affinity estimate (log intensity, higher = more binding, comparable within an allelic series)
CAAGCCAG | 9.67 upbm affinity estimate (log intensity, higher = more binding, comparable within an allelic series)
GAACTGGC | 9.51 upbm affinity estimate (log intensity, higher = more binding, comparable within an allelic series)
AGAGCACT | 12 upbm affinity estimate (log intensity, higher = more binding, comparable within an allelic series)
GGCAGTCA | 10.1 upbm affinity estimate (log intensity, higher = more binding, comparable within an allelic series)
GCTGTGCA | 9.63 upbm affinity estimate (log intensity, higher = more binding, comparable within an allelic series)
GTCAAGGA | 11.7 upbm affinity estimate (log intensity, higher = more binding, comparable within an allelic series)
CAAACCCG | 9.56 upbm affinity estimate (log intensity, higher = more binding, comparable within an allelic series)
CAGTGACC | 9.77 upbm affinity estimate (log intensity, higher = more binding, comparable within an allelic series)
AGCTGCGG | 9.39 upbm affinity estimate (log intensity, higher = more binding, comparable within an allelic series)
CCCCGCCG | 9.51 upbm affinity estimate (log intensity, higher = more binding, comparable within an allelic series)
AAAGCACT | 11.7 upbm affinity estimate (log intensity, higher = more binding, comparable within an allelic series)
CATCGCGA | 9.66 upbm affinity estimate (log intensity, higher = more binding, comparable within an allelic series)
CCGCCATA | 9.83 upbm affinity estimate (log intensity, higher = more binding, comparable within an allelic series)
CCGCTACC | 9.71 upbm affinity estimate (log intensity, higher = more binding, comparable within an allelic series)
ATCCCTCC | 9.86 upbm affinity estimate (log intensity, higher = more binding, comparable within an allelic series)
AAAGTACT | 12.4 upbm affinity estimate (log intensity, higher = more binding, comparable within an allelic series)
AACGCTGG | 9.65 upbm affinity estimate (log intensity, higher = more binding, comparable within an allelic series)

Sequence | binding signal
CAACCGTC | 9.81 upbm affinity estimate (log intensity, higher = more binding, comparable within an allelic series)
GACACCGC | 9.33 upbm affinity estimate (log intensity, higher = more binding, comparable within an allelic series)
GAGTGCCA | 12.1 upbm affinity estimate (log intensity, higher = more binding, comparable within an allelic series)
CCAGAGAC | 9.71 upbm affinity estimate (log intensity, higher = more binding, comparable within an allelic series)
CGCCCTGA | 9.84 upbm affinity estimate (log intensity, higher = more binding, comparable within an allelic series)
GCACGGGC | 9.59 upbm affinity estimate (log intensity, higher = more binding, comparable within an allelic series)
AGCTCGCG | 9.6 upbm affinity estimate (log intensity, higher = more binding, comparable within an allelic series)
CTCAAGAG | 12.4 upbm affinity estimate (log intensity, higher = more binding, comparable within an allelic series)
CCGCGGTA | 9.81 upbm affinity estimate (log intensity, higher = more binding, comparable within an allelic series)
ACATGCAG | 9.48 upbm affinity estimate (log intensity, higher = more binding, comparable within an allelic series)
GCGGCGAC | 9.68 upbm affinity estimate (log intensity, higher = more binding, comparable within an allelic series)
GCTATAGC | 9.92 upbm affinity estimate (log intensity, higher = more binding, comparable within an allelic series)
CACGCACG | 9.72 upbm affinity estimate (log intensity, higher = more binding, comparable within an allelic series)
GCACTCAA | 12.5 upbm affinity estimate (log intensity, higher = more binding, comparable within an allelic series)
CTCTTGAA | 12.5 upbm affinity estimate (log intensity, higher = more binding, comparable within an allelic series)
AAAGTAGC | 11.5 upbm affinity estimate (log intensity, higher = more binding, comparable within an allelic series)
GCAAGTGC | 11.9 upbm affinity estimate (log intensity, higher = more binding, comparable within an allelic series)
ATCACACC | 9.96 upbm affinity estimate (log intensity, higher = more binding, comparable within an allelic series)
ACTCATAG | 11.7 upbm affinity estimate (log intensity, higher = more binding, comparable within an allelic series)
CGGTCGTA | 9.63 upbm affinity estimate (log intensity, higher = more binding, comparable within an allelic series)
